Growth data for eight compounds are collected here from PubChem BioAssay (NCI).

Among the test systems are NCI-H23 lung; NCI-H226 lung; NCI-H322M lung; HOP-62 NSCLC; NCI-H460 lung; HOP-92 NSCLC; NCI-H522 lung; A549/ATCC NSCLC; 786-0 renal; COLO 205 colon; DU-145 prostate; K-562 leukemia; MALME-3M melanoma; MDA-MB-231 breast; RXF 393 renal; SF-268 CNS; SF-295 CNS; SF-539 CNS; UACC-257 melanoma; M14 melanoma.
Common to all, as to assay: NCI-60 one-dose screen, 48 h (100 = growth as untreated, 0 = no growth, -100 = all killed)
Settings in all cases: 10 µM unless noted

Compounds without any hit were thinned out: in the full panel of roughly 83,000, 20% have a hit.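 Values shown are percent growth following 48 h exposure of cells in 96-well plates to a single concentration of compound; below 10 was considered active.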 Values without a mark were called inactive. Active and inactive are the calls of the source.

As to `Cc1nc2cccc(NCc3ccc(C(=O)NO)cc3)c2c(=O)n1-c1ccccc1`, the growth is -16.8% (active) with NCI-H23 lung; 67.2% with NCI-H226 lung; 66.8% in the assay with NCI-H322M lung; 43.9% in the assay with HOP-62 NSCLC; 29.3% in the assay on NCI-H460 lung; 15.3% in the assay on HOP-92 NSCLC. Moreover, the growth in the assay on NCI-H522 lung is -2.46% (active); in the assay with A549/ATCC NSCLC, 34.1%; in the assay with 786-0 renal, 54.5%; in the assay with COLO 205 colon it was -37.9% (active); in the assay with DU-145 prostate, 26.7%; in the assay with K-562 leukemia, 18.7%. The growth in the assay with MALME-3M melanoma is 35.3%; in the assay on MDA-MB-231 breast it was 48.2%; in the assay with RXF 393 renal, 28.2%; with SF-268 CNS it was 54%; in the assay on SF-295 CNS it was 16%; with SF-539 CNS it was 15.1%. For the same compound, the growth in the assay with UACC-257 melanoma is 53.4%; with M14 melanoma, 32.8%.
Regarding `N#Cc1nn(-c2ccccn2)c(N)c1C#N`, the growth with NCI-H23 lung was 105%; in the assay with NCI-H226 lung it was 106%; in the assay with NCI-H322M lung, 107%; in the assay with HOP-62 NSCLC it was 97.1%; in the assay on NCI-H460 lung it was 106%; in the assay on HOP-92 NSCLC, 101%. For the same compound, the growth was 67.4% in the assay with NCI-H522 lung; 97.5% in the assay on A549/ATCC NSCLC; 98% in the assay on 786-0 renal; 106% in the assay on COLO 205 colon; 104% with DU-145 prostate; 94% in the assay with K-562 leukemia. Also, the growth was 103% in the assay with MALME-3M melanoma; 109% in the assay with MDA-MB-231 breast; 127% in the assay with RXF 393 renal; 97.2% in the assay with SF-268 CNS; 96.2% with SF-295 CNS; 97.2% in the assay on SF-539 CNS. Further, the growth in the assay on UACC-257 melanoma was 103%; with M14 melanoma it was 102%.
Turning to `Oc1c(Cl)cc(Cl)c2ccc(CN3CCNCC3)nc12`, the growth in the assay with NCI-H23 lung was 52.7%; in the assay on NCI-H226 lung, 61.6%; in the assay with NCI-H322M lung, 58.1%; with HOP-62 NSCLC, 29.3%; in the assay on NCI-H460 lung, 31.8%; in the assay on HOP-92 NSCLC, 54.1%. Also, the growth in the assay with NCI-H522 lung was 67.8%; in the assay on A549/ATCC NSCLC, 30.8%; in the assay with 786-0 renal, 49.2%; with COLO 205 colon, 102%; in the assay on DU-145 prostate, 50.8%; with K-562 leukemia it was 19%. In addition, the growth with MALME-3M melanoma is 67.9%; in the assay on MDA-MB-231 breast it was 59.3%; with RXF 393 renal, 60.3%; with SF-268 CNS, 39.9%; in the assay with SF-295 CNS, 39.4%; with SF-539 CNS, 58.3%. Also, the results for the growth in the assay with UACC-257 melanoma and with M14 melanoma were 70.9% and 47.7%, respectively.
Take `CN(C)CCOc1ccc(/C(=C(/CCCCCCCCCC[P+](c2ccccc2)(c2ccccc2)c2ccccc2)c2ccccc2)c2ccccc2)cc1`: the growth was -83.2% (active) in the assay with NCI-H23 lung; -53.2% (active) with NCI-H226 lung; -96.6% (active) in the assay on NCI-H322M lung; -66% (active) in the assay with HOP-62 NSCLC; -79.2% (active) in the assay on NCI-H460 lung; -84.3% (active) with HOP-92 NSCLC. Also, the growth is -75.1% (active) in the assay on NCI-H522 lung; -64.3% (active) in the assay with A549/ATCC NSCLC; -76.6% (active) in the assay with 786-0 renal; -64% (active) in the assay with COLO 205 colon; -94.1% (active) in the assay with DU-145 prostate; -39.3% (active) in the assay on K-562 leukemia. Also, the growth with MALME-3M melanoma is -82.2% (active); with MDA-MB-231 breast, -83.4% (active); in the assay with RXF 393 renal it was -73.8% (active); in the assay with SF-268 CNS, -72.1% (active); with SF-295 CNS it was -88.6% (active); in the assay with SF-539 CNS, -88.9% (active). Further, the growth in the assay on UACC-257 melanoma is -77.4% (active); in the assay with M14 melanoma, -79.6% (active).
Take `Cc1ccc(C(=O)Nc2ccc(CN3CCN(C)CC3)c(C(F)(F)F)c2)cc1C#Cc1cnc(N)c2ccccc12`: the growth with NCI-H23 lung was -46% (active); in the assay on NCI-H226 lung it was 21.6%; in the assay on NCI-H322M lung, 17%; in the assay with HOP-62 NSCLC, 15%; in the assay with NCI-H460 lung it was -86.8% (active); with HOP-92 NSCLC it was -14.8% (active). Besides, the growth in the assay on NCI-H522 lung is -44.3% (active); in the assay on A549/ATCC NSCLC, -65.7% (active); in the assay with 786-0 renal it was -77.4% (active); with COLO 205 colon, -66.3% (active); with DU-145 prostate, -89.3% (active); in the assay on K-562 leukemia, -23.5% (active). The growth in the assay with MALME-3M melanoma was -59.9% (active); in the assay on MDA-MB-231 breast it was -63.4% (active); with RXF 393 renal, -75.5% (active); with SF-268 CNS it was 1.65% (active); in the assay with SF-295 CNS, -35.9% (active); in the assay on SF-539 CNS, -84.8% (active). Further, the growth is -50.3% (active) in the assay with UACC-257 melanoma and -76.7% (active) in the assay on M14 melanoma.
In the case of `COCCn1cc(-c2nc(-c3cc4cccnc4n3C)cs2)c2cc(OC)ccc21`, the growth with NCI-H23 lung is 32.6%; with NCI-H226 lung, 46.6%; with NCI-H322M lung, 26%; in the assay on HOP-62 NSCLC it was 47.2%; in the assay with NCI-H460 lung it was 19.2%; in the assay with HOP-92 NSCLC, 31.4%. Further, the growth is 41.9% with NCI-H522 lung; 40.6% in the assay with A549/ATCC NSCLC; 66.8% with 786-0 renal; 50.4% with COLO 205 colon; 76.7% in the assay on DU-145 prostate; 9.5% (active) in the assay on K-562 leukemia. Further, the growth in the assay with MALME-3M melanoma was 108%; with MDA-MB-231 breast, 27.5%; with RXF 393 renal it was 78.3%; with SF-268 CNS it was 71.3%; in the assay with SF-295 CNS it was 66.1%; with SF-539 CNS it was 66.9%. In addition, the growth in the assay on UACC-257 melanoma is 74.3%; in the assay with M14 melanoma, 63.7%.
Regarding `CCOc1ccccc1NC(=O)CCC(=O)OC`, the growth in the assay with NCI-H23 lung was 109%; in the assay on NCI-H226 lung, 101%; in the assay with NCI-H322M lung, 96.5%; in the assay on HOP-62 NSCLC, 94.8%; with NCI-H460 lung, 108%; with HOP-92 NSCLC it was 110%. Further, the growth was 81.9% with NCI-H522 lung; 108% with A549/ATCC NSCLC; 91.1% with 786-0 renal; 103% in the assay with COLO 205 colon; 107% in the assay on DU-145 prostate; 108% with K-562 leukemia. Further, the growth is 72.9% in the assay with MALME-3M melanoma; 107% in the assay with MDA-MB-231 breast; 109% in the assay with RXF 393 renal; 96.9% in the assay on SF-268 CNS; 104% in the assay on SF-295 CNS; 97.4% in the assay on SF-539 CNS. For the same compound, the growth in the assay on UACC-257 melanoma was 123%; with M14 melanoma, 100%.
As to `[2H]C([2H])([2H])Oc1c(F)cccc1/C=C/C(=O)/C=C(O)/C=C/c1cccc(F)c1OC([2H])([2H])[2H]`, the growth with NCI-H23 lung is 86.1%; with NCI-H226 lung it was 108%; in the assay on NCI-H322M lung, 102%; in the assay with HOP-62 NSCLC, 110%; with NCI-H460 lung, 99.1%; in the assay on HOP-92 NSCLC, 89.4%. For the same compound, the growth in the assay on NCI-H522 lung is 87.4%; with A549/ATCC NSCLC, 90.9%; in the assay with 786-0 renal, 103%; in the assay with COLO 205 colon it was 114%; with DU-145 prostate, 103%; in the assay on K-562 leukemia it was 107%. Further, the growth in the assay on MALME-3M melanoma was 100%; in the assay on MDA-MB-231 breast it was 109%; in the assay with RXF 393 renal, 106%; in the assay on SF-268 CNS it was 90.5%; with SF-295 CNS, 102%; in the assay on SF-539 CNS it was 101%. Further, the growth in the assay with UACC-257 melanoma is 82.7%; in the assay on M14 melanoma, 92.9%.
